Bioassay records from PubChem.
Most compounds without a hit are left out; they make up all but 2% or so of the library.
Six1-Eya2 inh: Six1/Eya2 interaction inhibition; activity change, % (no concentration beside the values); 0.56% of 360,000 active; Q15475+O00167; AlphaScreen GST-Six1/His-Eya2 binding, biochemical; stronger effect = lower value
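Homogeneous AlphaScreen proximity assay pairing GST-Six1 with His-tagged Eya2 (added as 5X mix: 250 nM and 500 nM) in 50 mM Tris pH 8.0, 300 mM NaCl, 1 mM TCEP. Glutathione donor and nickel acceptor beads; 1 h, 37 °C, dark.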
KCNH2 3.1 inh: KCNH2 3.1 (human) potassium channel inhibition; U2OS KCNH2 3.1, thallium flux FluxOr; stronger effect = lower value; activity change, % (tested at about 1.8 µM); 0.95% of 340,000 active; AID 720553;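 active = maximum activity change below -70%; inconclusive = maximum activity change from -70% to -50%; inactive = maximum activity change above -50%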;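 also: thallium influx rate constant from kinetic fluorescence after stimulation buffer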
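We transduce U2OS cells with the mutant 3.1 virus, culture them overnight, load FluxOr with Red40 quencher for 45 min, then add stimulation buffer and read kinetically for 2 min to derive a normalized rate constant.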
hERG WT inh: inhibitors of human wildtype KCNH2 potassium channel; U2OS, BacMam KCNH2, thallium flux FluxOr; stronger effect = lower value; 0.37% of 340,000 active; AID 720551; activity change, % at 1.84 µM;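 active = maximum activity change below -70%; inconclusive = maximum activity change between -70% and -50%; inactive = maximum activity change above -50%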
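U2OS cells transduced with wild-type KCNH2 virus are loaded with FluxOr dye for 45 min, and thallium flux is measured in kinetic reads before and after stimulation buffer. Rate constants are normalized to DMSO controls.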
CtBP-E1A blk: CtBP/E1A binding inhibition | 0.49% of 340,000 active | activity change, % (test concentration not listed) | AID 651724 | AlphaScreen GST-E1A/His-CtBP binding, 1536-well; stronger effect = lower value
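GST-E1A and His-tagged CtBP (125 nM each as 5X stock) were preincubated with pin-transferred compound for 2 h at 37 °C in the dark, then glutathione donor and nickel acceptor beads were added for 1 h before AlphaScreen reading.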
JMJD2E inh: inhibitors of human JMJD2E histone demethylase | B2RXH2 | 1.6% of 230,000 active | Potency, µM (series often up to 57.1 µM), for the others: top-dose activity change, negative = inhibition, hits mostly inhibitors | JMJD2E catalytic domain, FDH-coupled NADH fluorescence (FDH is formaldehyde dehydrogenase);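 also: potency is read from the fitted curve at half-maximal effect; 0% = wells with enzyme and -100% = buffer wells without enzyme; nearly all actives have a fitted effect of over 50% in size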
Starred values were filed as active, the others as inactive; i = inactive; ? = inconclusive; . = no result shown. Rule as the data show it, unless noted: active = activity change below about -65%; inconclusive = mostly about -30% to -63%; inactive = weaker than that. Unless noted, % is scaled to controls: 0 for no effect and ±100 for the full control effect.

SMILES	Six1-Eya2 inh	KCNH2 3.1 inh	hERG WT inh	CtBP-E1A blk	JMJD2E inh
Cc1cccc(C(=O)Nc2ccccc2C(=O)OCC(=O)Nc2ccc(C#N)cc2)c1	-2	-8	-9	0	?
CC(=O)Oc1ccc2c(=O)c(/C=N/c3cc(=O)[nH]c(=S)[nH]3)coc2c1	-75*	6	9	-4	-28%
Cc1oc(-c2ccccc2Cl)nc1CN1CCCC1c1ccc(F)cc1 (stereo not given)	4	-4	11	-3	?
O=[N+]([O-])c1ccccc1/C=N/N1CCN(Cc2ccccc2)CC1	?	11	-10	-29	.
CN(C(=O)COc1ccc2ccc(=O)oc2c1)C1CCS(=O)(=O)C1 (stereo not given)	16	4	69	12	.
Cc1cc(Cl)cc(C)c1OCC(=O)NC1CCCCCC1	7	-13	10	.	.
CO/N=C/c1ccc(N2CCCC2)c([N+](=O)[O-])c1	-29	11	30	-22	-1%
CCOC(=O)C1(CCOc2ccccc2)CCN(C(=O)c2ccc(-n3cccn3)cc2)CC1	-3	-87*	?	.	7%
CCC(C(=O)Nc1ccc(C)cc1)c1ccccc1 (stereo not given)	-12	10	-3	9	-5%
Cc1ccccc1OCC(O)Cn1c(=N)n(Cc2ccccc2)c2ccccc21 (stereo not given)	7	?	-2	16	0%
COc1cccc(/C=N/Nc2ccc([N+](=O)[O-])cn2)c1O	725	-7	-3	171	.
C=CCN1/C(=C(\C#N)C2=NS(=O)(=O)c3ccccc32)N(C)c2ccccc21	1	8	7	2	-6%
CC(NC(=O)c1cc2c(=O)n(C)c3ccccc3c2n1C)c1ccc2c(c1)OCCO2 (stereo not given)	2	-27	-125*	4	.
N#Cc1cnn(-c2cccc(Cl)c2)c1N	8	-86*	-4	6	4%
CCN(C[C@H]1N[C@@](Cc2ccccc2)(C(=O)OC)[C@H]2C(=O)N(C)C(=O)[C@@H]12)C(=O)Nc1ccccc1	0	-1	14	-3	.
Nc1cnccc1C(=O)O	-15	-18	i	1	0.63µM*
CCc1ccc2[nH]c3nc(N/N=C/c4ccc(O)cc4O)nnc3c2c1	?	-12	-16	-81*	.
NC(Cc1ccc(Cl)cc1)c1csc(Nc2cc(NCCCO)ncn2)n1 (stereo not given)	-70*	.	.	-78*	.
COc1cccc(C(=O)N/N=C/C(Br)=C/c2ccccc2)c1	-28	-9	3	-88*	2%
O=C(Nc1ccc(F)cc1)C1CCCN1S(=O)(=O)c1cccc2nsnc12 (stereo not given)	2	3	2	.	6%
CC(C)=CCN1CCC(n2nccc2NC(=O)c2ccccc2Cl)CC1	-4	17	97	22	.
Cc1ccc(NC(=O)C(C)OC(=O)/C=C/c2ccccc2)cc1 (stereo not given)	3	0	-22	-19	.
Cc1cc(S(=O)(=O)Nc2cccnc2)c(C)s1	8	-72*	3	7	4%
CCC(C)NC(=O)c1cc(OC)c(OC)c(OC)c1 (stereo not given)	1	3	10	-3	3%
O=C(NNc1c2ccccc2nc2ccccc12)c1ccccc1O	?	.	-8	-73*	?
SMILES	Six1-Eya2 inh	KCNH2 3.1 inh	hERG WT inh	CtBP-E1A blk	JMJD2E inh
O=C(Nc1ccn(-c2ccccc2)n1)c1ccc(S(=O)(=O)N2CCCCCC2)cc1	-1	-84*	-29	9	?
COc1ccc(C(=O)N/N=C/c2cc(Br)ccc2O)cc1OC	-68*	1	-6	-91*	?
Cc1ccc(OCC(O)CN2CCc3ccccc3C2)c(C)c1 (stereo not given)	-1	-22	14	.	.
CCOC(=O)C1(C)/C(=N/Nc2ccccc2OC)C(=O)C(=O)N1c1ccccc1 (stereo not given)	-26	0	7	?	25µM*
CN1CCc2cc(Cl)c(O)cc2[C@@H](c2ccccc2)C1	-3	?	0	-5	6%
NC(=O)N=Nc1c2[nH]c3ccccc3nc-2c2ccccc12	?	-12	0	-69*	12%
Cc1cc(C)n(CCC(=O)N/N=C/c2ccc(O)cc2)n1	-8	0	3	3	-2%
